# According to PubChem BioAssay:
# For part of these data: Results with a measured potency or affinity are listed apart. Active and inactive are the calls of the source.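 Rule for the calls, unless noted: active = signal rise over 3 SD above mean of control wells given weak agonist, in both repeats and first screen; inactive = the rest.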
# Assays:
# [1] = system: TRPC4 beta (transient receptor potential cation channel C4), mouse; assay: activators of mouse TRPC4 channel, confirmation, cell-based, Fluo4 calcium, HEK293 TRPC4beta/mu-opioid, duplicates, 10 µM (AID 2426;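 active = fluorescence ratio normalized to control raised more than 50% in primary screen plus both repeat runs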;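 note: percent rise of integrated ratio over buffer wells lacking compound which define 0%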); conditions: Fluo4 calcium fluorescence, at 10 µM; stronger effect = higher value
# [2] = system: transient receptor potential cation channel C4 beta (TRPC4), mouse; assay: activators of mouse TRPC4 channel, confirmation, cell-based, second round, Fluo4, HEK293 TRPC4beta/mu-opioid, 1 µM (AID 2461;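 active = primary screen active and over 50% activation in each of two duplicate runs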;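 for activation: 0% = wells without test compound as baseline of integrated fluorescence ratio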); conditions: Fluo4 calcium fluorescence, at 1 µM; stronger effect = higher value
# [3] = system: TRPC4 (transient receptor potential cation channel C4 beta), mouse; assay: positive allosteric modulators of mouse TRPC4, confirmation, cell-based, second round, Fluo-4, HEK293 TRPC4beta/mu-opioid, 1 µM (AID 2554;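 active = primary screen hit whose fluorescence ratio, in both repeats, exceeds the weak agonist control mean by 3 SD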); conditions: DAMGO EC20, Fluo-4 calcium flux, at 1 µM; stronger effect = higher value
# [4] = system: TRPC4 beta (transient receptor potential cation channel C4), mouse; assay: positive allosteric modulators of mouse TRPC4, confirmation, cell-based, Fluo-4, HEK293 TRPC4beta/mu-opioid (AID 2555;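 active = primary screen hit whose calcium fluorescence ratio, in both repeats, exceeds the weak agonist control mean by 3 SD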); conditions: DAMGO EC20, Fluo-4 calcium flux, at 10 µM; stronger effect = higher value
# [5] = biological target: Short transient receptor potential channel 4 (Mus musculus) (UniProt Q9QUQ5); assay: inhibitors of mouse TRPC4 channel, confirmation, cell-based, Fluo4, HEK293 TRPC4beta/mu-opioid (AID 2636;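 active = calcium signal cut by more than 3 SD below the full-agonist control yet still positive, in both repeats and the earlier primary screen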); conditions: DAMGO, Fluo4 calcium flux, at 10 µM; stronger effect = higher value
# Short transient receptor potential channel 4 (Mus musculus), sequence (Q9QUQ5 whole entry, looked up): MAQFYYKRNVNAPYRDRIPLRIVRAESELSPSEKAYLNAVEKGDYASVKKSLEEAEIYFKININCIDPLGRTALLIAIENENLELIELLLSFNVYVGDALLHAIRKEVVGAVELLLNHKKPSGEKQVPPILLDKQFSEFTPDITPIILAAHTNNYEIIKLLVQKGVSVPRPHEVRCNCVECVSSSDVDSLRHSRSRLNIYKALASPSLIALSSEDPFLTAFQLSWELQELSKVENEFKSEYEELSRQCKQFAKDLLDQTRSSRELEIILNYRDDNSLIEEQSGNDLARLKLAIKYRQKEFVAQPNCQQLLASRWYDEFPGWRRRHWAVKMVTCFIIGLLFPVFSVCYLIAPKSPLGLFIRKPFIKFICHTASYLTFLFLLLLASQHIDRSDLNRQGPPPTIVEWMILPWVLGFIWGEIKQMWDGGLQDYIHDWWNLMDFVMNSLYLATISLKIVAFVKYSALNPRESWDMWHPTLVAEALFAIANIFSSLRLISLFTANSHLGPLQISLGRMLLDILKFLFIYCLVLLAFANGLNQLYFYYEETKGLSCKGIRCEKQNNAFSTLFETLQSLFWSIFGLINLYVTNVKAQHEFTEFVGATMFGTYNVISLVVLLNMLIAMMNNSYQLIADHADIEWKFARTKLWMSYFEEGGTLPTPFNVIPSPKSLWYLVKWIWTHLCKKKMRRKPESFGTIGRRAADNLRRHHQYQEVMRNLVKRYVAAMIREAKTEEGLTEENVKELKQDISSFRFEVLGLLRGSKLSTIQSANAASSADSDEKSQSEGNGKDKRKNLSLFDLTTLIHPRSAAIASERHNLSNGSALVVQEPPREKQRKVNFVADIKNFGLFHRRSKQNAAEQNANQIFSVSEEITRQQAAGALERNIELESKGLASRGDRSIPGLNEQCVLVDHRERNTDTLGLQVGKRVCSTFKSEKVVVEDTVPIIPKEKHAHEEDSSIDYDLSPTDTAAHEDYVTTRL
# [6] = biological target: Short transient receptor potential channel 4 (Mus musculus) (UniProt Q9QUQ5); assay: inhibitors of mouse TRPC4 channel, confirmation, cell-based, second round, Fluo4, HEK293 TRPC4beta/mu-opioid, 1 µM (AID 2637;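 active = calcium signal ratio cut to more than 3 SD under the fully stimulated control mean yet still positive, in both repeats and the primary screen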); conditions: Fluo4 calcium flux, DAMGO, at 1 µM; stronger effect = higher value
# [7] = biological target: Short transient receptor potential channel 4 (Mus musculus) (UniProt Q9QUQ5); assay: TRPC4 positive allosteric modulators, dose response, cell-based, HEK293 TRPC4/mu-opioid, Fluo-4 calcium, EC20 DAMGO (AID 434941;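 active = earlier screen potentiator hit that boosts the TRPC4 ion channel at some dose, with a dose response; inactive = no potentiation, no dose response, or not a prior hit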;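 note: calcium entry triggered by an EC20 dose of DAMGO at the co-expressed mu-opioid receptor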)
# [8] = biological target: Short transient receptor potential channel 4 (Mus musculus) (UniProt Q9QUQ5); assay: mouse TRPC4 channel inhibitors, dose response, cell-based, HEK293 TRPC4/mu-opioid, Fluo-4 calcium (AID 434942;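 active = primary screen inhibitor hit that blocks the TRPC4 channel at some tested dose, yielding a dose curve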)
# [9] = biological target: Short transient receptor potential channel 6 (Mus musculus) (UniProt Q61143); assay: inhibition of mouse TRPC6 channel, confirmation, selectivity assay for TRPC4 inhibitor project, cell-based, HEK293, membrane potential dye, duplicate (AID 434948;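 active = active in primary screen and both duplicates, each dropping signal beyond three positive-control SD with fluorescence still positive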); conditions: HEK293 TRPC6, membrane potential dye fluorescence, at 10 µM, stimulated with maximal-effect acetylcholine; stronger effect = higher value
# Short transient receptor potential channel 6 (Mus musculus), sequence (Q61143 whole entry, looked up): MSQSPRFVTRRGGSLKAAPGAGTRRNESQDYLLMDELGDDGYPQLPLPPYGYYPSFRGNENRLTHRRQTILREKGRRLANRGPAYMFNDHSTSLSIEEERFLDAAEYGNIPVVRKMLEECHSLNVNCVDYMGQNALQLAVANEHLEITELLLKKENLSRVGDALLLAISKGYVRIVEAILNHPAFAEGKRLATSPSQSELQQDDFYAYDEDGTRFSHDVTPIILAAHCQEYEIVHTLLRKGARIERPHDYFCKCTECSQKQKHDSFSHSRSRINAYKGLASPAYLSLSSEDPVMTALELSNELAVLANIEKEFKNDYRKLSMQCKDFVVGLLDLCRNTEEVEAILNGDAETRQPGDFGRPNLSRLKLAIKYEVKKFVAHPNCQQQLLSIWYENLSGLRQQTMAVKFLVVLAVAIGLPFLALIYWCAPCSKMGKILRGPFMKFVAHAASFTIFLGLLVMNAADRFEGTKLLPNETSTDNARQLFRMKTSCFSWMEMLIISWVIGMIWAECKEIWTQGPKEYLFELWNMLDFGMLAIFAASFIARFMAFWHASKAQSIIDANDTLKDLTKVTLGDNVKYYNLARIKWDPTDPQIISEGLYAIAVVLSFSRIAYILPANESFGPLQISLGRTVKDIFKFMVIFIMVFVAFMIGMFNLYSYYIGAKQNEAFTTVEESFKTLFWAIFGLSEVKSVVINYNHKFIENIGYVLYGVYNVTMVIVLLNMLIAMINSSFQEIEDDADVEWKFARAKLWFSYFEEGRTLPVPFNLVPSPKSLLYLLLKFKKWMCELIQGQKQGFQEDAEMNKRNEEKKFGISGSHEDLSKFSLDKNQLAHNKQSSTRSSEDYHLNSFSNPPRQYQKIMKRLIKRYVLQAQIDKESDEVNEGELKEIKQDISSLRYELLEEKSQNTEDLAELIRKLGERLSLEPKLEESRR
# [10] = biological target: Short transient receptor potential channel 6 (Mus musculus) (UniProt Q61143); assay: activation of mouse TRPC6 channel, confirmation, selectivity assay for TRPC4 activator project, cell-based, HEK293, membrane potential dye, duplicate (AID 434950;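 active = membrane potential signal rise above negative control mean plus 3 SD in both duplicates, also active in the earlier TRPC4 screen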;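 for activation: 0% = buffer only wells and 100% = acetylcholine maximal-effect wells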); conditions: HEK293 TRPC6, membrane potential fluorescence, at 10 µM; stronger effect = higher value
# [11] = biological target: Short transient receptor potential channel 6 (Mus musculus) (UniProt Q61143); assay: TRPC6 potentiation by TRPC4 potentiator hits, confirmation, selectivity assay for TRPC4 potentiator project, HEK293 cells, membrane potential dye, duplicate (AID 434952;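 active = compound raising the membrane signal above positive-control mean plus 3 SD in both repeats, and a primary screen hit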); conditions: HEK293 TRPC6, membrane potential dye fluorescence, at 10 µM, maximal acetylcholine added after compound; stronger effect = higher value
# [12] = biological target: Short transient receptor potential channel 4 (Mus musculus) (UniProt Q9QUQ5); assay: calcium flux activators in TRPC4/5HT1a cells, counter-screen for TRPC4 activator project, cell-based, second counter screen, HEK293 TRPC4/5HT1a, Fluo-4 (AID 434977;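 active = calcium signal rise above buffer-control mean plus 5 SD in both duplicates, and also a hit in the primary screen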;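 for activation: plate controls were assay buffer for no effect and maximal serotonin response for full effect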); conditions: Fluo-4 calcium flux, at 10 µM; stronger effect = higher value
# [13] = calcium flux inhibitors in TRPC4/5HT1a cells, confirmation, counter-screen for TRPC4 inhibitor project, cell-based, second counter screen, HEK293 TRPC4/5HT1a, Fluo-4 (AID 434978;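 active = primary screen active whose calcium signal fell more than 3 SD beyond the full-serotonin control mean in both duplicate plates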;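 note: serotonin given first at submaximal then at maximal dose after compound preincubation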); conditions: Fluo-4 calcium flux, at 10 µM, serotonin added to trigger calcium flux; stronger effect = higher value
# [14] = system: TRPC4 (mouse), co-expressed with 5HT1a in HEK293; assay: calcium flux potentiators in TRPC4/5HT1a cells, confirmation, counter-screen for TRPC4 potentiator project, cell-based, second counter screen, HEK293 TRPC4/5HT1a, Fluo-4 (AID 434979); conditions: Fluo-4 calcium flux, at 10 µM, serotonin added at its EC20 dose; stronger effect = higher value
# [15] = calcium flux activation in mu-opioid HEK293 cells, confirmation, counter-screen for TRPC4 activator project, cell-based, HEK293 mu-opioid receptor line (AID 449723;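 active = hit in primary screen, with calcium signal over 5 SD above buffer well mean in both duplicates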;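 note: counter screen cells carry the mu-opioid receptor alone and lack TRPC4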); conditions: Fluo-4 calcium fluorescence, at 10 µM; stronger effect = higher value
# [16] = calcium flux enhancement in mu-opioid HEK293 cells, confirmation, counter-screen for TRPC4 allosteric potentiator project, cell-based, HEK293 mu-opioid receptor line (AID 449724;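 active = calcium signal rise more than 3 SD above the low-dose agonist control mean, in both duplicate plates and the primary screen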); conditions: Fluo-4 calcium flux, at 10 µM, compound added before EC20 DAMGO stimulus; stronger effect = higher value
SMILES,activation [1],outcome [2],outcome [3],outcome [4],outcome [5],outcome [6],outcome [7],outcome [8],outcome [9],activation [10],outcome [11],outcome [12],outcome [13],outcome [14],outcome [15],outcome [16],activation [12],activation [15],outcome [10],activation [2]
CCOc1ccc(S(=O)(=O)Nc2cccc(C(=O)NCC(c3ccccc3)N(C)C)c2)cc1 (stereo not given),255% (active),inactive,inactive,inactive,inactive,inactive,inactive,inactive,inactive,43% (active),inactive,inactive,inactive,inactive,inactive,inactive,,,,
Cc1cc2nc3s/c(=C/c4ccc(-c5ccccc5C(=O)O)o4)c(=O)n3c2cc1C,177% (active),inactive,inactive,inactive,inactive,inactive,inactive,inactive,inactive,675% (active),inactive,,inactive,inactive,,inactive,112% (active),136% (active),,
CCCCN(CC)CCNC(=O)Cn1cc2c(n1)-c1c(oc(C(=O)N3CCCC3)c1C)CC2,65% (active),inactive,inactive,inactive,inactive,inactive,inactive,inactive,inactive,34% (active),inactive,,inactive,inactive,inactive,inactive,18.6% (active),,,
COc1ccc(C(CNC(=O)c2cc(C)on2)N(C)C)cc1 (stereo not given),199% (active),inactive,inactive,inactive,inactive,inactive,inactive,inactive,inactive,27.5% (active),inactive,inactive,inactive,inactive,inactive,inactive,,,,
COc1ccc(C(CNC(=O)COc2ccccc2OC)N(C)C)cc1OC (stereo not given),133% (active),inactive,inactive,inactive,inactive,inactive,inactive,inactive,inactive,35% (active),inactive,inactive,inactive,inactive,inactive,inactive,,,,
CCc1ccc(C(=O)c2cnc3ccc(OC)cc3c2N2CCN(CC)CC2)cc1,283% (active),inactive,inactive,inactive,inactive,inactive,inactive,inactive,inactive,,inactive,inactive,inactive,inactive,inactive,inactive,,,inactive,
CCCn1ncc(CN2CCC(n3nccc3NC(=O)CCc3ccccc3)CC2)c1C,132% (active),,inactive,inactive,inactive,inactive,inactive,inactive,inactive,36.5% (active),inactive,inactive,inactive,inactive,inactive,inactive,,,,115% (active)
CN(CCc1ccccn1)C(=O)CC1C(=O)NCCN1Cc1ccc(-c2ccccc2)cc1 (stereo not given),130% (active),inactive,inactive,inactive,inactive,inactive,inactive,inactive,inactive,42.5% (active),inactive,,inactive,inactive,inactive,inactive,31.3% (active),,,
CCC(=O)N1CCc2cc(Br)cc(S(=O)(=O)NCCCN(CC)Cc3ccccc3)c21,126% (active),,inactive,inactive,inactive,inactive,inactive,inactive,inactive,,inactive,,inactive,inactive,inactive,inactive,55.5% (active),,inactive,153% (active)
CN(CCc1ccccn1)C1CC(=O)N(c2ccc(Cl)cc2)C1=O (stereo not given),195% (active),,inactive,inactive,inactive,inactive,inactive,inactive,inactive,,inactive,,inactive,inactive,inactive,inactive,102% (active),,inactive,70% (active)
CN(C)CCCN(C(=O)c1ccc(Cl)s1)c1nc2cc3c(cc2s1)OCO3,63% (active),inactive,inactive,inactive,inactive,inactive,inactive,inactive,inactive,,inactive,inactive,inactive,inactive,inactive,inactive,,,inactive,
Cn1c(N2CCN(C(=O)Nc3ccc(C(F)(F)F)cc3)CC2)nc2ccccc21,81% (active),inactive,inactive,inactive,inactive,inactive,inactive,inactive,inactive,,inactive,,inactive,inactive,inactive,inactive,31.2% (active),,inactive,
Cc1cccn2c(CNCCc3ccccn3)c(C(=O)N3CCOCC3)nc12,184% (active),,inactive,inactive,inactive,inactive,inactive,inactive,inactive,46.5% (active),inactive,,inactive,inactive,inactive,inactive,57.2% (active),,,55% (active)
CCN1CCN(c2c(Cl)cccc2NC(=O)c2ccc([N+](=O)[O-])cc2)CC1,80% (active),inactive,inactive,inactive,inactive,inactive,inactive,inactive,inactive,,inactive,,inactive,inactive,inactive,inactive,7.83% (active),,inactive,
COc1c(C)cc(C(=O)C2CCCN(Cc3cccc4nccnc34)C2)cc1C (stereo not given),108% (active),inactive,inactive,inactive,inactive,inactive,inactive,inactive,inactive,24% (active),inactive,,inactive,inactive,inactive,inactive,37.7% (active),,,
